# Test results as given in paper PMC7862700, “An all-to-all approach to the identification of sequence-specific readers for epigenetic DNA modifications on cytosine”.
# Legend:
# Test in all cases: DAPPL (digital affinity profiling via proximity ligation, sequencing); 10 mM Tris-HCl pH 7.5, 50 mM NaCl, 1 mM DTT, 4% glycerol, room temperature, 30 min; GST-TFs on glutathione beads, 16-mer random dsDNA library, 0.1% formaldehyde crosslink after washing; high values mean tight binding
# Conditions in all cases: protein: recombinant; tags: N-terminal GST; dsDNA, one strand shown
# FLI1 = molecular target: T1, FLI1 (Homo sapiens, UniProt Q01543 1-452)
# T1 sequence: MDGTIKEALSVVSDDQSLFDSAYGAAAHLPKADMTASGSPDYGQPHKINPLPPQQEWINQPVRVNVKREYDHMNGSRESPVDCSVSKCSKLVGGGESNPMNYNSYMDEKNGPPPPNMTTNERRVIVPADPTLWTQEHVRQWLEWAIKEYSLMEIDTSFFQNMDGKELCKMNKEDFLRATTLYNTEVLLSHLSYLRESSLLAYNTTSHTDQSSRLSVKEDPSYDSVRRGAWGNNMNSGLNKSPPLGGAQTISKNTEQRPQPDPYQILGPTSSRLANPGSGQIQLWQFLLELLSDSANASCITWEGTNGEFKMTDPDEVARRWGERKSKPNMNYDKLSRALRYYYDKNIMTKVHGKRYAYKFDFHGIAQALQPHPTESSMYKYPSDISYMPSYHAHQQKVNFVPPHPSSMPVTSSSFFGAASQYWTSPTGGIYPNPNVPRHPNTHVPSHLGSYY
# In short: (§1)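 Each value of binding signal is a hexamer's read frequency for a factor divided by the same hexamer's frequency in the tag-only sample. Barcoded, bead-captured GST fusions of human transcription factors made in yeast were pooled with that sample and incubated with 200 nmole of a random double-stranded 16-mer DNA library in Tris/NaCl/DTT/glycerol buffer at room temperature for 30 min. Washing, 0.1% formaldehyde crosslinking, proximity ligation, PCR and Illumina NextSeq500 sequencing followed.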
# ELK1 = molecular target: T2, ELK1 (Homo sapiens, UniProt P19419 1-428)
# T2 sequence: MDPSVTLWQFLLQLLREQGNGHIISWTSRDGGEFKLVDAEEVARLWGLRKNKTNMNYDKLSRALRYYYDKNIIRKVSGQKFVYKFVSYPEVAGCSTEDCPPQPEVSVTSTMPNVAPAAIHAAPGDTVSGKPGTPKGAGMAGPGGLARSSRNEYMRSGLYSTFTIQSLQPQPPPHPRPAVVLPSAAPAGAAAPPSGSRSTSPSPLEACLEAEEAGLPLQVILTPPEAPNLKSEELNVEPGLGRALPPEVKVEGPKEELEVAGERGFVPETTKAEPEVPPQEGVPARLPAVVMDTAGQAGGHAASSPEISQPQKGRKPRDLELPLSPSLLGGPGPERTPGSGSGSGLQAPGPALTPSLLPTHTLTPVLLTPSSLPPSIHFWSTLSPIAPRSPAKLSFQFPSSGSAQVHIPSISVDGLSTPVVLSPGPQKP
# In short: as §1
# GABPA = molecular target: T3, GABPA (Homo sapiens, UniProt Q06546 1-454)
# T3 sequence: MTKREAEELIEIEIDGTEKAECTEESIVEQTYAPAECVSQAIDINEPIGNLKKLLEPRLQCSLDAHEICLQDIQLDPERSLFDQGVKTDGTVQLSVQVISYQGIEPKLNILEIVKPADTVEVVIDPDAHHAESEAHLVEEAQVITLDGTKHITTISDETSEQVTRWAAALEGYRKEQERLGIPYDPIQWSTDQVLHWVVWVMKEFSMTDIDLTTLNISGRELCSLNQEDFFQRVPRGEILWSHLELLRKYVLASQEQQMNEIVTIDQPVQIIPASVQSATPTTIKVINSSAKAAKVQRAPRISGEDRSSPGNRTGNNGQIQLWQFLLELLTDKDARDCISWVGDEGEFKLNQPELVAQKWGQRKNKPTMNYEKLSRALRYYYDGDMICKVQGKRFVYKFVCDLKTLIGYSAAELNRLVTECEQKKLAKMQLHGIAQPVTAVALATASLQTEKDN
# In short: as §1
# ERG = molecular target: T4, ERG (Homo sapiens, UniProt P11308 1-479)
# T4 sequence: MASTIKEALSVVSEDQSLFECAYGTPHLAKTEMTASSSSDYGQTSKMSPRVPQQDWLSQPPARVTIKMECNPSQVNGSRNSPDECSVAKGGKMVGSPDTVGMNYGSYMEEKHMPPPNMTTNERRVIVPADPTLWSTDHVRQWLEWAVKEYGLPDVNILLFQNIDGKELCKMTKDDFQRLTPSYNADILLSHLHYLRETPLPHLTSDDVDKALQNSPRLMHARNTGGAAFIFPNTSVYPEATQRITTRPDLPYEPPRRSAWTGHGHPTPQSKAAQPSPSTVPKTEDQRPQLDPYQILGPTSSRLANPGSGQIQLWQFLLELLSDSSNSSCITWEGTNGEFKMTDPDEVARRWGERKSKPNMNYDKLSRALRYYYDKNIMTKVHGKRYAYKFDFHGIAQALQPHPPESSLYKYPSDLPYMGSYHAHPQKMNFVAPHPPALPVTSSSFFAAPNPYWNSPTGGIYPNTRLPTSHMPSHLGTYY
# In short: as §1
# ELF1 = ELF1 (Homo sapiens, UniProt P32519 1-619)
# Chain of ELF1 (P32519 whole entry): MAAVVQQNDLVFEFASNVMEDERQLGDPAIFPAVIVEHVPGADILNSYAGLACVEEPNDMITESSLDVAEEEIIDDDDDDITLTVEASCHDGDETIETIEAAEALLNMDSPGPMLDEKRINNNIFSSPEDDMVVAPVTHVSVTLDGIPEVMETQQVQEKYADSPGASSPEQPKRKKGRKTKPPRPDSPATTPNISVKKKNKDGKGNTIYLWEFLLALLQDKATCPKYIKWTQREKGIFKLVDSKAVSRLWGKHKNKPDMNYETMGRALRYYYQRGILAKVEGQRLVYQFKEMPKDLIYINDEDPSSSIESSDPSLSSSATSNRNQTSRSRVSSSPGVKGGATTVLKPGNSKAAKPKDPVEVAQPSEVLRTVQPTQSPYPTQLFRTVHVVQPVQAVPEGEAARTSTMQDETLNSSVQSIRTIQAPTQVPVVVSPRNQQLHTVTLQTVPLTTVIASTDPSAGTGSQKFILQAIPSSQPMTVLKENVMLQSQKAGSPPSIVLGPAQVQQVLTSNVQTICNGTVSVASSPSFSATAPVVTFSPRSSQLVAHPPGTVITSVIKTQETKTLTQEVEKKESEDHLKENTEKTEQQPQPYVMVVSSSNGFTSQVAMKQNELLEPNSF
# In short: as §1
# EHF = molecular target: T5, EHF (Homo sapiens, UniProt Q9NZC4 1-300)
# T5 sequence: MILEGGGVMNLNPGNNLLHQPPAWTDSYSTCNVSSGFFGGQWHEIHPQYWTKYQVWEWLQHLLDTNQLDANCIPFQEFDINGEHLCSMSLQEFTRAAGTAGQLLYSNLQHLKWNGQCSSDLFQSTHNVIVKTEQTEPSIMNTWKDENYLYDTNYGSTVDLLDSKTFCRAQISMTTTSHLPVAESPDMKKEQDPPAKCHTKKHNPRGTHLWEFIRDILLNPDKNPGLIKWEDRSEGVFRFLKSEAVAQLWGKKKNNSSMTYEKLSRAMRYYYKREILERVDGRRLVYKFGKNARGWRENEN
# In short: as §1
# SPI1 = SPI1 (Homo sapiens, UniProt P17947 1-270)
# In short: as §1
# SPIB = SPIB (Homo sapiens, UniProt Q01892 1-262)
# Chain of SPIB (Q01892 whole entry): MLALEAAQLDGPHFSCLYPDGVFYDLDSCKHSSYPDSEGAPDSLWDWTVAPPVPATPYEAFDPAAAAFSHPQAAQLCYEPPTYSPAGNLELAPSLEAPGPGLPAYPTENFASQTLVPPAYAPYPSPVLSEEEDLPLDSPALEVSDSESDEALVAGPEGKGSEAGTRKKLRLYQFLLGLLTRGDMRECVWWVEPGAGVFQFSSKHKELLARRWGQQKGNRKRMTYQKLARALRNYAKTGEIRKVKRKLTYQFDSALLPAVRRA
# In short: as §1
# ELK3 = molecular target: T6, ELK3 (Homo sapiens, UniProt P41970 1-407)
# T6 sequence: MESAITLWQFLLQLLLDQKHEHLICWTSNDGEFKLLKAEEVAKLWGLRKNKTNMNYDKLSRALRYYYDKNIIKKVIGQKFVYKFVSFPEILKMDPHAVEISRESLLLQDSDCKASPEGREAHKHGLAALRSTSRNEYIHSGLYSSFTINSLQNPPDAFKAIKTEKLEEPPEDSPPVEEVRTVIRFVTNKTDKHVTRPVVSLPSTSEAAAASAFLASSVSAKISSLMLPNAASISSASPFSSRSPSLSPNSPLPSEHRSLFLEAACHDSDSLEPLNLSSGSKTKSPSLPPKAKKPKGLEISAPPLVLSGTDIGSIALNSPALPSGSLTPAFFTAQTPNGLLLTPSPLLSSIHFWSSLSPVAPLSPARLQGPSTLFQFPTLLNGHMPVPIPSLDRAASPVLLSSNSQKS
# In short: as §1
sequence,measurement,setting,value
TCCTAG,binding signal,FLI1,"1.23 fold enrichment (6-mer frequency, TF over GST control)"
same,binding signal,ELK1,"1.11 fold enrichment (6-mer frequency, TF over GST control)"
same,binding signal,GABPA,"1.24 fold enrichment (6-mer frequency, TF over GST control)"
same,binding signal,ERG,"1.17 fold enrichment (6-mer frequency, TF over GST control)"
same,binding signal,ELF1,"1.31 fold enrichment (6-mer frequency, TF over GST control)"
same,binding signal,EHF,"1.22 fold enrichment (6-mer frequency, TF over GST control)"
same,binding signal,SPI1,"1.12 fold enrichment (6-mer frequency, TF over GST control)"
same,binding signal,SPIB,"1.41 fold enrichment (6-mer frequency, TF over GST control)"
same,binding signal,ELK3,"1.2 fold enrichment (6-mer frequency, TF over GST control)"
